A selection: hits, their analogues and other compounds. The true share with any hit is near 21%.
Pf growth 48h: inhibits P. falciparum growth in the first generation, 48 h; Potency, µM (highest dose often 28.7 µM), for the others: at the top dose activity change, negative = inhibition, usual class: inhibitors; 310,000 tested, 5.9% active; P. falciparum luciferase growth in erythrocytes, 48 h; further: potency means the concentration at half of the fitted maximal effect; on the % scale 0 is the no-effect control and ±100 the full control effect
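Parasite viability was followed by luminescence of a genomically integrated firefly luciferase. Cultures held 0.1% parasitemia at 2% hematocrit (final), incubated under 5% CO2 at 37 C.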
Cycloheximide cs: counter-screen hit for Shiga toxin inhibitors, cycloheximide. cell reporter, cycloheximide protein synthesis inhibition counterscreen. max response, %. 300,000 tested, 12% active; in the data active means max response mostly above about 13%, no sharp cut-off; inactive means mostly below about 14%; further: read at 38.3 µM for the half of the compounds with a filed dose; 0% is about no effect
Pf growth 96h: inhibits malaria parasite growth, 96 h. P. falciparum luciferase reporter growth, 96 h. 320,000 tested, 6.9% active. Potency, µM (doses to about 28.7 µM), without a hit: at the highest dose activity change, negative = inhibition, hits mostly inhibitors; further: potency means the concentration at half of the fitted maximal effect; on the % scale 0 is the no-effect control and ±100 the full control effect
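Luminescence readout: decreased luciferase signal marks inhibited growth of reporter-expressing P. falciparum in infected red cells (2% hematocrit, 0.05% parasitemia final), exposed to compound two generations (96 h, 37 C, 5% CO2).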
Shiga toxin inh: inhibitors of Shiga toxin in Vero cells. Vero cells, Shiga toxin protein synthesis inhibition reporter. 290,000 tested, 9.2% active. AID 2315. inhibition, % at 38.7 µM; in the data active means inhibition mostly above about 28%, no sharp cut-off; inactive means mostly below about 43%; further: 0% is about no effect
Numbers without * were called inactive; i = inactive; ? = inconclusive; . = no result given; + = active, no number; ! = a repeat was not active; [ ] = another dose, or the depositor's remark. Unless noted, the call rests on the fitted dose curve; in most records, active means well fitted inhibition curve with a large enough effect; inconclusive means small, poorly fitted or top-dose-only effect, or another doubt; inactive means no such curve, though single readings can be large or run the other way.

SMILES | Pf growth 48h | Cycloheximide cs | Pf growth 96h | Shiga toxin inh
Cc1cc(C)cc(NC(=O)CCn2c(=S)[nH]c3ccccc3c2=O)c1 | -21% | 0 | -27% | 1
CSc1ncc(Cl)c(C(=O)Nc2ccccc2Cl)n1 | 22% | -1 | 56% | -10
Cc1ccc(Cn2ncc3c(N4CCN(c5ccc(C)cc5)CC4)ncnc32)cc1 | ? | -5 | 51% | 15
COc1ccc(Br)c(C(=O)Nc2nc3ccccc3[nH]2)c1 | 83% | 54* | 127% | 69*
CCOC(=O)C1(Cc2cccc(F)c2)CCN(Cc2nc(CC)[nH]c2C)CC1 | 3.3µM* | 1 | 42% | -9
Cc1cccc2c1-c1sc(C(=O)Nc3cccnc3)cc1CO2 | ? | 19* | -5% | 42*
CCOC(=O)C1(Cc2cccc(F)c2)CCN(CC2CC2)CC1 | 17% | 3 | 15µM* | -9
COc1ccc(CNCC(O)COc2ccc(C(C)(C)c3ccccc3)cc2)cc1 (stereo unspecified) | 9.3µM* | -7 | ? | -7
C(=N\Nc1ncnc2ccccc12)/c1ccccc1 | 335% | 24* | 133% | 71*
CCCn1c(=N)n(CC(=O)c2cccs2)c2ccccc21 | -5% | -5 | 27% | -6
Cn1c(SCCCC(=O)c2ccc(Br)cc2)nnc1-c1ccncc1 | . | -2 | 8.3µM* | 8
CCN(CC)C(=O)CSC(Nc1ccc(F)cc1)=C(C#N)C#N | 3% | -4 | 0% | 23
CN(C)c1ccc(/C=N/Nc2nc3ccccc3o2)cc1 | 45% | 5 | 45% | 34
c1ccc2c3n(nc2c1)CCCO3 | 16% | . | 46% | .
CCCc1nnc(NC(=O)C23CC4CC(CC(C4)C2)C3)s1 | 32% | 3 | 30% | -8
O=C(N/N=C/c1ccc([N+](=O)[O-])cc1)c1ccc(COc2ccccc2-c2ccccc2)cc1 | ? | -2 | ? | -6
Cc1c(N=Cc2cc(Br)cc(Br)c2O)cccc1C(=O)O | 12µM* | 0 | ? | -1
COc1ccc(NC(=O)c2cccc(OC(F)F)c2)cc1Cl | 193% | 39* | . | 131*
COc1cccc(OC)c1C(=O)Nc1ccc(N2CCCC2)cc1 | 10% | -2 | ? | .
COc1cccc(/C=C2\Oc3ccc(O)cc3C2=O)c1O | 5.2µM* | -5 | -10% | -6
COc1cc(NC(=O)c2[nH]c(C)c(C(C)=O)c2C)cc(OC)c1OC | 3% | -3 | -5% | -3
COc1ccccc1/C=C/CN1CCC(n2nccc2NC(=O)C2CC2)CC1 | 7% | -3 | ? | -3
COc1ccc(NC(=O)c2ccc([N+](=O)[O-])cc2[N+](=O)[O-])c(OC)c1 | 9% | 2 | 10% | -17
CCOC(=O)c1sc(NC(=O)c2cccnc2)nc1C | . | -7 | -6% | -14
Clc1ccc(CNCc2cccs2)cc1Cl | 17% | 19 | ? | 29
SMILES | Pf growth 48h | Cycloheximide cs | Pf growth 96h | Shiga toxin inh
Cc1nc2sc3c(c2c(=O)o1)CCC3 | 45% | -2 | ? | 23
CCN(CC)Cc1c(C(=O)N/N=C(\C)c2ccncc2)nnn1-c1nonc1N | -1% | -2 | ? | -21
CCOc1ccc(-c2cccc(NC(=O)COc3ccccc3)c2)nn1 | -6% | 27* | ? | 19
O=C1c2ccccc2C(=O)c2c1cccc2N(CCO)CCO | 26% | 13 | 17% | 15
COc1cc(/C=N/N2CCN(C3c4ccccc4-c4ccccc43)CC2)ccc1O | ? | 5 | ? | -11
Clc1ccc(-c2nnc(C3CC3)o2)cc1 | 22% | 27 | 33% | 46
CCOc1ccc(C(=O)NCc2ccco2)cc1OC | -11% | 9 | 14% | 14
COc1ccccc1/C=C/C=N/Nc1cccc(C(=O)O)c1 | 247% | 42* | i | 132*
O=C(O)C1(S(=O)(=O)CCC(F)=C(F)F)CC1 | 24% | 10 | 45% | 7
CSc1ccccc1NC(=O)Nc1cccc2ccccc12 | -4% | 9 | 1% | -6
COc1ccc(CN2CC(=O)N(c3cc(Cl)ccc3OC)C2=S)cc1OC | 9.3µM* | -4 | -4% | -8
CC(Sc1nnc(-c2ccncc2)n1C)C(=O)Nc1ccc(N2CCOCC2)cc1 (stereo unspecified) | 3% | . | -1% | .
N#CC1=C2SCN(Cc3ccco3)CN2C(=O)CC1c1cccc2ccccc12 (stereo unspecified) | 12µM* | -1 | -6% | 13
Cc1cnc(C(=O)NCCc2ccc(S(=O)(=O)NC(=O)NC3CCCCC3)cc2)cn1 | -17% | -4 | 6.7µM*! | -10
O=C(Cn1c(=O)n(Cc2ccc3c(c2)OCO3)c(=O)c2ccccc21)N1CCCc2ccccc21 | 10µM* | 1 | . | -4
O=C(O)c1ccccc1C(=O)c1ccc(Oc2ccccc2)cc1 | 15% | 16 | ? | 20
CC(C)NC(=S)N1CCCN(c2ncccc2[N+](=O)[O-])CC1 | ? | 1 | 9.3µM* | -3
Fc1cccc(Cl)c1CNc1ccc(N2CCCC2)cc1 | ? | 29* | 23% | 22
O=C(CSc1nc2ccccc2s1)NCc1ccc2c(c1)OCO2 | 8% | 21 | -16% | -1
Cc1cc(C(=O)N/N=C\c2cc(C(C)(C)C)ccc2O)n[nH]1 | 12µM* | 47* | 2% | 41*
C=CC[C@H]1CC(Cc2ccccc2)=C[C@H](CC=C)N1 | 0.23µM* | -4 | 0.074µM* | -6
CC1CCc2c(sc(NC(=O)CSc3nnc(-c4ccccc4)o3)c2C#N)C1 (stereo unspecified) | 18% | 23* | 288% | +
CCCCNc1nnc(SCC(=O)c2c(N)n(CCC)c(=O)[nH]c2=O)s1 | 12µM* | . | 9.3µM* | .
COc1ccc(OC)c(S(=O)(=O)N2CCCC2C(=O)NC(C)c2ccccc2)c1 (stereo unspecified) | -17% | -2 | -10% | -8
O=C(Cn1c2ccccc2c(=O)c2ccccc21)Nc1ccccc1F | ? | 9 | ? | -9
SMILES | Pf growth 48h | Cycloheximide cs | Pf growth 96h | Shiga toxin inh
O=C(NCCc1ccc(Cl)cc1)c1cc2ccccn2n1 | -13% | 25* | 11% | 60
Cc1ccc2nc(-c3ccc(S(=O)(=O)N4CCCCC4)cc3)cn2c1 | 39% | 25* | 56% | 66*
O=C(CSc1nc(C2CC2)nc2sc3c(c12)CCCC3)NCc1ccco1 | 27% | 7 | 16% | 10
CCOC(=O)C1CCCN(C(=O)c2cc(-c3ccccc3)on2)C1 (stereo unspecified) | 181% | 42* | . | 79*
Cc1c(N=NC2=C(O)CCCC2=O)c(=O)n(-c2ccccc2)n1C | -23% | 6 | 38%[5.75 µM] | -1
COC(=O)c1oc2ccc(Cl)cc2c1N | 61% | 22* | ? | 99*
CCN(CC(=O)NCc1cccs1)C(=O)/C=C/c1cc(OC)c(OC)c(OC)c1 | 13% | . | 4% | .
CCC[C@@H]1C[C@@H](C(=O)N[C@@H](C2O[C@H](SC)[C@H](O)[C@@H](O)[C@H]2O)[C@H](C)Cl)N(C)C1 (stereo partly specified) | ? | -1 | ? | 14
CCN(CC)S(=O)(=O)c1ccc2c(c1)nc(CCC(=O)Nc1ccc3c(c1)OCO3)n2C | ? | 1 | 9.3µM* | -2
Cn1c(CNc2nc3ccccc3n2CCN2CCCCC2)nc2ccccc21 | 12µM* | -4 | 2.6µM* | -5
C/C(=N/NC(=O)c1ccccc1)C(=O)O | 14% | 42* | ? | 74*
C[C@H](NC(=O)c1nc[nH]c1C(=O)NCC(=O)OCc1ccccc1)c1ccccc1 | -12% | -1 | 3% | 10
